According to the supplement of paper PMC10338343:
± gives the standard deviation.

Test system: MILI (PIWIL2) piRISC loaded with piRNA #1 (26 nt)
Assay: pre-steady-state target cleavage rate (min^-1); guide: piRNA #1 5'p-UGAGGUAGUAGGUUGUAUAGUAUCCA; MIWI and MILI are mouse PIWI proteins and EfPiwi is from a freshwater sponge; tags in brackets are library labels; higher = faster piRNA-guided slicing of the target
Details: auxiliary factor: 500 nM mouse GTSF1
Procedure, shortened: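 Cleave-'n-Seq: 1 nM active affinity-purified piRISC with one synthetic guide and 0.1 nM transcribed, DNA-blocked target RNA library were mixed, with or without 500 nM GTSF1 partner protein, in HEPES–potassium acetate buffer at 33 °C for 0–8 or 0–960 min. Uncleaved targets were sequenced and normalised to depth and to weakly complementary targets, three trials were pooled, and k3 was capped at 0.0001 min^-1. The pre-steady-state cleavage rate was fitted […].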

Sequence | pre-steady-state target cleavage rate
GGAGACCUUACUAUACAACCUACAUGGAGA [g8:g22:cont:t1A] | 0.00299 ± 0.0029
GGAGACCUAUGAUAUCAACCUAUCUACCUCA | 0.00534 ± 0.002
GGAGACGAUACUAUACAACCUACUAUCUCA | 0.149 ± 0.014
GGAGACCUAACUAUAAAACCUACUACCUCA | 0.0772 ± 0.013
GGAGACCUAACUAUACUUGCUACUACCUCA | 0.0149 ± 0.0044
GGAGACGAAACUAUAGAACCUACUACCUCA | 0.146 ± 0.014
GGAGACCUAUCUAUACAACCUACUAGCUCA | 0.0827 ± 0.014
GGAGACCUAUCUAUUCAACGUACUACCUCA | 0.00945 ± 0.003
GGAGACCUUACUUUACAACCAACUACCUCA | 0.00491 ± 0.0033
GGAGUGGAUACUAAACAACCAACUACCUCA | 0.007 ± 0.0021
GGAGACCUUACUAAACUACCUACUACCUCA | 0.104 ± 0.013
GGAGACCUAACUAAACAACCUACAACCUCA | 0.131 ± 0.029
GGAGACCUAUCUAUACUACCUAGUACCUCA | 0.0113 ± 0.0036
GGAGACCUUACUAUACAACCUAUCUACCUCA | 0.0976 ± 0.011
GGAGACCUAUCUAUACAACCUUCUACGUCA | 0.00428 ± 0.003
GGAGACCUAUCUAUACAACCUACUUCCUGA | 0.0608 ± 0.018
GGAGACCUAUCUUUACAACCUACUACCUGA | 0.0554 ± 0.012
GGAGAGGAUACUAGACAACCUACUACCUCA | 0.118 ± 0.01
GGAGACCUAUGAUAUGAAACCUACUACCUCA | 0.00314 ± 0.0026
GGAGACCUAUGUACACAACCUACUACCUCA | 0.0498 ± 0.0086
GGAGACCAUACUAAACAACGUACUACCUCA | 0.0192 ± 0.003
GGAGACCUAUCUUUACUACCUACUACCUCA | 0.0305 ± 0.008
GGAGACGAUAGUAUACAACCUACUACCACA | 0.136 ± 0.015
GGAGACCUAAGUAUACAACCUACUAGCUCA | 0.0149 ± 0.0043

Sequence | pre-steady-state target cleavage rate
GGAGACGAUAGUAUACAACCAACUACCUCA | 0.00662 ± 0.0036
GGAGACCUUACUAUACAACCUAAUACCUCA | 0.102 ± 0.014
GGAGACCUAUGUAUACAACCAUACUACCUCA | 0.00475 ± 0.0025
GGAGACCUAUGUAUACUACCUACUUCCUCA | 0.0346 ± 0.0069
GGAGACCUAACUAUACAUCCUACUACCACA | 0.251 ± 0.046
GGAGACCUAACUAUAGAACCUACUAGCUCA | 0.00426 ± 0.0041
GGAGACCUAUGAUAUGUUCCUACUAGGUCA | < 0.0001
GGAGACCUUACUAUAGAUCCUACUACCUCA | 0.204 ± 0.017
GGAGACCUAUGAUAUGUUGCUACUCCCUCA | < 0.0001
GGAGACCUAUGAUAACAACCUACCUACCUCA | 0.00593 ± 0.003
GGAGACCAUACUUAUCAACCUACUACCUCA | 0.102 ± 0.02
GGAGAGGAUACAAUACAUCCUACUACCUCA | 0.239 ± 0.021
GGAGACCUAUGAUAUGUACCUACACCUCA | < 0.0001
GGAGACCUUAGUAUUCAACCUACUACCUCA | 0.089 ± 0.011
GGAGACCUAUGUAUACAUCCUACAACCUCA | 0.114 ± 0.014
GGAGAGGAUUCUAUACAACCUACUACCACA | 0.113 ± 0.011
GGAGACCUAUGAUAACAACCUACUAACCUCA | 0.00664 ± 0.002
GGAGACCUAACUUAUCAACCUACUACCUCA | 0.0153 ± 0.0078
GGAGACCUAUGAUAUGAACCUACUUACCUCA | < 0.0001
GGAGACCUAUGAUAUGAACCUGCUACCUCA | < 0.0001
GGAGACCUAUGUAUACAACCUACUACGUCA | 0.0197 ± 0.0037
GGAGACCUUUCUAUUCAACCUACUACCUCA | 0.0926 ± 0.012
GGAGACCUAACUAAACAACCUACUUCCUCA | 0.0346 ± 0.013
GGAGACCUAUGAUUACAUCCUACUAGCUCA | 0.00651 ± 0.0025

Sequence | pre-steady-state target cleavage rate
GGAGACCUAACUAUACAACCUACUACCGCA | 0.197 ± 0.038
GGAGACCUAUCUAUACAACCUACAUCCUCA | 0.0186 ± 0.0046
GGAGACCUAUGUAUACCACCUACUACCUCA | 0.0404 ± 0.0088
GGAGACCUAUGAAUACAACCUAUCUACCUCA | 0.00974 ± 0.0026
GGAGACCUAACUAGACAACCUACUACCUCA | 0.0997 ± 0.02
GGAGACCUUUCUAUACAACCUACUUCCUCA | 0.0321 ± 0.0062
GGAGAGGAUUCUAUACAACCUAGUACCUCA | 0.0548 ± 0.0098
GGAGACCUUACUAUACAACCGUACUACCUCA | 0.00868 ± 0.0053
GGAGACCUAUCUAUUCAACCUACUACCUCA | 0.108 ± 0.015
GGAGACCUAUGUAUACAACCUACUUCCUCA | 0.0381 ± 0.0071
GGAGACCUAUCAAUACAACCUUCUACCUCA | 0.00474 ± 0.0027
GGAGACGAUACUUUACAACCUACUAGCUCA | 0.0695 ± 0.013
GGAGACCUAACUAUACAUCGUACUACCUCA | 0.0246 ± 0.0074
GGAGACCUAACUAUACAACCUACUACUCUCA | 0.208 ± 0.028
GGAGACCUAUGUAUCCAACCUACUACCUCA | 0.0333 ± 0.005
GGAGAGGAUUCUAUACAACCUUCUACCUCA | 0.00976 ± 0.0032
GGAGACCUAUGAUUACAAUCUACUACCUCA | 0.00319 ± 0.0026
GGAGACCUAUCUAUACAUCCUUCUACCUCA | 0.0137 ± 0.0039
GGAGACCUAUGUAUACAACCUACUAUCCUCA | 0.0887 ± 0.011
GGAGACCAUACUAUUCAACCUACAACCUCA | 0.185 ± 0.021
GGAGACCUAUGAUAUGAACCUACCUACCUCA | < 0.0001
GGAGACCUAUCUUUACAACCUACUUCCUCA | 0.0374 ± 0.0094
GGAGACCUAUCUAUACAACCAACUUCCUCA | 0.00361 ± 0.0027
GGAGACCUAUCAAAACAACCUACUACCUCA | 0.0082 ± 0.0029

Sequence | pre-steady-state target cleavage rate
GGAGACCUAUGUAUACAUCCUUCUACCUCA | 0.00859 ± 0.0018
GGAGACCUUAGUAUACAACGUACUACCUCA | 0.0124 ± 0.0037
GGAGACCUAUGAAUACAACCUACAACCUCA | 0.0078 ± 0.0029
GGAGACGAUUCUAUAGAACCUACUACCUCA | 0.172 ± 0.012
GGAGACCUAUGAAUACAACCUACGACCUCA | 0.0047 ± 0.0026
GGAGUGGAUACUAUAGAACCUAGUACCUCA | 0.00269 ± 0.0022
GGAGACCUAUGUAUACAACCUACGACCUCA | 0.0402 ± 0.0075
GGAGACGAUACAAUACAACGUACUACCUCA | 0.0185 ± 0.0029
GGAGACCUAACUAUACAACCUACUUGCUCA | 0.18 ± 0.062
GGAGACCUAACUAUACAACGUACAACCUCA | 0.0148 ± 0.005
GGAGAGGAUUCUAUACAACCUACUACCUGA | 0.0768 ± 0.011
GGAGACCUAUGAUAUGUACCUUCUACGUCA | < 0.0001
GGAGACCUAUCUAUACAACCUACUACAUCA | 0.051 ± 0.0067
GGAGAGGAAACUAUACAACCUACUACCUCA | 0.222 ± 0.026
GGAGAGGAUACUAUACAACGCUACUACCUCA | 0.00299 ± 0.0026
GGAGACGAUACUAUACUACCUACUAGCUCA | 0.124 ± 0.018
GGAGACCUAUGAAACAACCUACUACCUCA | 0.00673 ± 0.0031
GGAGACCUAACUAUACAACCUACUAACUCA | 0.1 ± 0.03
GGAGACCUAUGUUUACUACCUACUACCUCA | 0.00553 ± 0.0021
GGAGACCUAACUAAACAACCUACUACGUCA | 0.0404 ± 0.019
GGAGACCUAAGAUUACAACCUACUACCUCA | 0.0144 ± 0.0043
GGAGACCUAUCUAUAGUUCCUACUACCUCA | 0.0473 ± 0.012
GGAGAGGAUACUAUAGUUCCUACUACCUCA | 0.18 ± 0.015
GGAGACCUAACAAUACUACCUACUACCUCA | 0.0399 ± 0.013

Sequence | pre-steady-state target cleavage rate
GGAGACCUAUGUAUACUACCUAGUACCUCA | 0.00575 ± 0.0022
GGAGACCUUUCUAUACAACCUACUACCACA | 0.152 ± 0.018
GGAGACCUAUGUUUAGAACCUACUACCUCA | 0.00346 ± 0.0023
GGAGACCAUACUAUACAUCCUUCUACCUCA | 0.042 ± 0.0097
GGAGACCUAACUAUACAACCUACCUACCUCA | 0.0837 ± 0.018
GGAGACCUAUGAAUACAACCUACUGCCUCA | 0.0052 ± 0.0029
GGAGACCUAUGAUUACAACCUACUACGCUCA | 0.0104 ± 0.0039
GGAGACCUAUGAUUGCAACCUACUACCUCA | 0.00532 ± 0.003
GGAGACCUAUGAUUACAUCCUUCUACCUCA | 0.00314 ± 0.0026
GGAGACCUAUCUAUAUAACCUACUACCUCA | 0.0723 ± 0.0089
GGAGACGAUACUAUUGAACCUACUACCUCA | 0.157 ± 0.016
GGAGACCUAUCUAAACAACCUACUACCUGA | 0.0477 ± 0.013
GGAGACCUAUCUAUACAACCUACUACUCUCA | 0.194 ± 0.021
GGAGACCUAACUAUACAACCUACUACGCUCA | 0.212 ± 0.042
GGAGACGAUAGUAUUCAACCUACUACCUCA | 0.156 ± 0.012
GGAGACCUAUGAUUACAAGCUAGUACCUCA | 0.0146 ± 0.006
GGAGACCUAUCUAUACAACUACUACCUCA | 0.00292 ± 0.0024
GGAGACCUAUCAUACAACCUACUACCUCA | 0.0591 ± 0.0093
GGAGUGGAUACUUAUCAACCUACUACCUCA | 0.149 ± 0.011
GGAGACCUUACUAUAGUACCUACUACCUCA | 0.119 ± 0.0098
GGAGACCUAUGAAUACAACGUACUACCACA | 0.00353 ± 0.0029
GGAGACCUAACUAUUCAACCUACUACGUCA | 0.0338 ± 0.011
GGAGACCUAACUUAACAACCUACUACCUCA | 0.0309 ± 0.012
GGAGACCUAUGAUAUCAACCUACUUACCUCA | 0.00342 ± 0.0024
